MITF inhib – inhibitors of MITF, primary screen, MITF inhibitor project, cell-based, luminescence; inhibition, % (concentration not given with the values); TRPM1 promoter luciferase, 24 h; 0.28% of 37,000 active; in the data active means inhibition above about 85%; inconclusive means no clear call, values can overlap the other calls; inactive means below about 68%;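 further: human melanocyte line stably carrying TRPM1 promoter luciferase reporter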
Hedgehog inh – Hedgehog pathway signaling inhibitors, primary screen, luminescence, Shh-LIGHT2 cells, Gli-luciferase | Shh-LIGHT2 Gli-luciferase reporter, 30 h | inhibition, % (concentration not given with the values) | 2.1% of 22,000 active;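 active means mean inhibition across valid replicates above about 65%, limit read from the data; inconclusive means mean under the limit, yet half or more replicates past it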;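 further: pathway switched on by Shh-conditioned medium diluted 1 in 25 in low serum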
NOMO-1 viab – NOMO-1 AML cell viability reduction, primary screen, STK33 inhibitor project, CellTiter-Glo luminescence | NOMO-1 AML viability, 72 h | inhibition, % (no concentration beside the values) | 7.5% of 37,000 active | AID 2330, 2010; in the data active means inhibition above about 80%; inconclusive means no clear call, values can overlap the other calls
Numbers stand for hits. The list is not random: actives were taken first. Their share in the collection is about 7.8%.

How did COc1ccc(NC(=O)CSc2nnc(-c3ccccc3)c(-c3ccccc3)n2)cc1 do in these assays?
MITF inhib: inactive; NOMO-1 viab: inactive

What do the screens show for `CC1(C)CC(C)(c2ccccc2)c2cc(SC#N)ccc2N1` (stereo unspecified)?
MITF inhib: inactive; Hedgehog inh: 108; NOMO-1 viab: 114

Results for COC(=O)c1cccc(NC(=O)COc2ccc([N+](=O)[O-])cc2)c1 ?
MITF inhib: inactive; NOMO-1 viab: inactive

Results for C[C@H](CO)N1C[C@H](C)[C@H](CN(C)Cc2ccc(-c3ccccc3)cc2)Oc2ccc(NC(=O)Nc3cccc4ccccc34)cc2CC1=O ?
MITF inhib: inactive; NOMO-1 viab: inactive

Results for CCOc1ccccc1C(=O)Oc1c(S(=O)(=O)c2ccc(C)cc2)c(C)nn1-c1ccccc1 ?
MITF inhib: inactive; NOMO-1 viab: 103

What do the screens show for `O=C(O)CCS(=O)(=O)c1cccc2cccnc12`?
MITF inhib: inactive; NOMO-1 viab: inactive

Results for C[C@H](CO)N1C[C@H](C)[C@H](CN(C)C)Oc2c(NC(=O)CCCCCC(=O)Nc3ccccc3N)cccc2C1=O ?
MITF inhib: inactive; NOMO-1 viab: inactive

What do the screens show for `C[C@H]1CN([C@@H](C)CO)C(=O)c2cc(NC(=O)Nc3ccc(C(F)(F)F)cc3)ccc2O[C@@H]1CN(C)C(=O)NC1CCCCC1`?
MITF inhib: inactive; Hedgehog inh: inactive; NOMO-1 viab: inactive

What do the screens show for `COc1ccc(/C=C2\C(=O)c3ccccc3OC2c2ccccc2)cc1` (stereo unspecified)?
MITF inhib: inactive; Hedgehog inh: inactive; NOMO-1 viab: 120.0

How did COc1ccc(-n2c(CC#N)nnc2SCc2c(C)c(C)c(C)c(C)c2C)cc1 do in these assays?
MITF inhib: inactive; Hedgehog inh: inactive; NOMO-1 viab: 102

What do the screens show for `CCOC(=O)CSc1n[nH]c(-c2ccc(Cl)cc2)n1`?
MITF inhib: inactive; NOMO-1 viab: 118.6

Results for COC(=O)c1cc(OC)c(OC)cc1NC(=O)COc1ccccc1F ?
MITF inhib: inactive; NOMO-1 viab: inactive

What do the screens show for `CN1CCc2cccc3c2[C@H]1Cc1ccc(O)c(O)c1-3`?
MITF inhib: inactive; Hedgehog inh: inactive; NOMO-1 viab: 113

What do the screens show for `C[C@H]1CN([C@@H](C)CO)C(=O)c2cccc(NC(=O)c3ccc(-c4nccs4)cc3)c2O[C@@H]1CN(C)Cc1ccc(-c2ccccc2)cc1`?
MITF inhib: inactive; Hedgehog inh: inactive; NOMO-1 viab: inconclusive

What do the screens show for `O=C(COc1ccc(Cl)cc1Cl)Nc1ccc2oc(-c3ccncc3)nc2c1`?
MITF inhib: inactive; NOMO-1 viab: inactive

How did Cc1ccc(-c2noc(CN(C(=O)c3ccccc3-c3ccccc3)C(C)C)n2)cc1 do in these assays?
MITF inhib: inactive; NOMO-1 viab: 87.4

How did Cc1sc(NC(=O)c2cc(-c3cccnc3)nc3ccc(Cl)cc23)c(C(N)=O)c1-c1ccccc1 do in these assays?
MITF inhib: inactive; NOMO-1 viab: inactive

Results for COc1ccc(C(=O)NC(c2ccc(OC)c(OC)c2)c2cc(Cl)c3cccnc3c2O)cc1 (stereo unspecified) ?
MITF inhib: inactive; NOMO-1 viab: 122

What do the screens show for `C[C@@H]1CCCCO[C@@H](CN(C)Cc2ccc(C(=O)Nc3ccccc3N)cc2)[C@@H](C)CN([C@H](C)CO)C(=O)c2cc(NS(=O)(=O)c3cccs3)ccc2O1`?
MITF inhib: inactive; NOMO-1 viab: 139

What do the screens show for `NC(=O)NC(=O)Cc1ccccc1`?
MITF inhib: inactive; Hedgehog inh: inactive; NOMO-1 viab: inactive

Results for CC(C)c1ccccc1OCC(=O)Nc1sc2c(c1C(N)=O)CCCC2 ?
MITF inhib: inactive; NOMO-1 viab: inactive

Results for Cn1cnnc1SCc1nc2ccc([N+](=O)[O-])cc2[nH]1 ?
MITF inhib: inactive; NOMO-1 viab: inactive

Results for Cn1c(SCC(=O)Nc2ccc(Cl)cc2Cl)nc2ccccc2c1=O ?
MITF inhib: inactive; NOMO-1 viab: inactive

How did Cc1ccc(Cl)cc1NC(=O)C(C)NS(=O)(=O)c1ccc(Br)cc1 (stereo unspecified) do in these assays?
MITF inhib: inactive; NOMO-1 viab: inactive

How did CCOC(=O)Cn1c(-c2cccnc2)nc(-c2ccccc2)c1-c1ccccc1 do in these assays?
MITF inhib: inactive; Hedgehog inh: inactive; NOMO-1 viab: 115

What do the screens show for `C[C@]12CCC3C(CC[C@@H]4C[C@H](O)CC[C@]34C)C1CC[C@]2(O)C(=O)CO` (stereo partly specified)?
MITF inhib: inactive; Hedgehog inh: inactive; NOMO-1 viab: inactive

What do the screens show for `Cc1noc(C)c1S(=O)(=O)Nc1ccc2c(c1)CC(=O)N([C@@H](C)CO)C[C@H](C)[C@@H](CN(C)Cc1ccc(-c3ccccc3)cc1)O2`?
MITF inhib: inactive; Hedgehog inh: inactive; NOMO-1 viab: 86

Results for CS(=O)(=O)c1sc(C(=O)O)c2c1C=CCC2 ?
MITF inhib: inactive; NOMO-1 viab: inactive

Results for COc1cc(-c2c(C#N)c(SCC#N)nc(N)c2C(=O)OC(C)C)cc(OC)c1OC ?
MITF inhib: inactive; Hedgehog inh: inactive; NOMO-1 viab: inactive

How did Cc1cccc(NC(=O)CSc2nsc(SCC(=O)Nc3cccc(C)c3)c2C#N)c1 do in these assays?
MITF inhib: inactive; Hedgehog inh: inactive; NOMO-1 viab: inactive

How did COC(=O)c1ccccc1NC(=O)CNC(=O)c1ccc(C(C)(C)C)cc1 do in these assays?
MITF inhib: inactive; NOMO-1 viab: inactive

How did C[C@@H]1CN([C@H](C)CO)C(=O)Cc2cc(NC(=O)Nc3ccc(F)cc3)ccc2O[C@H]1CN(C)Cc1ccc(Cl)c(Cl)c1 do in these assays?
MITF inhib: inactive; Hedgehog inh: inactive; NOMO-1 viab: 94

What do the screens show for `COc1ccc(NC(=O)Nc2ccc3c(c2)CC(=O)N([C@@H](C)CO)C[C@H](C)[C@H](CN(C)S(=O)(=O)c2ccc(C)cc2)O3)cc1`?
MITF inhib: inactive; Hedgehog inh: inactive; NOMO-1 viab: 128

Results for Cc1c(CCC(=O)O)c(=O)oc2cc(OCc3cccc(F)c3)ccc12 ?
MITF inhib: inactive; NOMO-1 viab: inactive

Results for Cc1csc(Nc2ccc(F)c(Cl)c2)[n+]1C(C)C ?
MITF inhib: inactive; Hedgehog inh: inactive; NOMO-1 viab: inactive

What do the screens show for `COc1ccc(NC(=O)Nc2ccc3c(c2)C(=O)N([C@H](C)CO)C[C@H](C)[C@H](CN(C)Cc2ccncc2)OCCCC[C@@H](C)O3)cc1`?
MITF inhib: inactive; Hedgehog inh: inactive; NOMO-1 viab: inactive

Results for COc1ccc(OC)c(NC(=O)CSc2nnc(C)s2)c1 ?
MITF inhib: inactive; NOMO-1 viab: inactive
